Source: PubChem BioAssay (Tox21)
Records with an inconclusive call do not appear. The source made the active and inactive calls. Unless noted, calls follow the shape of the dose curve; as a rule, active = well fitted curve in the direction sought with a large enough effect in the repeat runs; inconclusive = weak or mixed curves; inactive = no such curve, though single readings can be large; an effect the other way counts as inactive or inconclusive.

Assays:
[1] = qHTS assay for small molecules that induce genotoxicity in human embryonic kidney cells expressing luciferase-tagged ATAD5 (AID 651632); also: nearly all actives have a fitted effect of over 15% in size
In short: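 Increased luciferase signal from ATAD5-tagged reporter cells indicates DNA-damage-driven ATAD5 induction. HEK293T cells are treated for 16 hr at 37C before detection with Amplite.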

[2] = qHTS assay for small molecule agonists of the p53 signaling pathway - cell viability (AID 651633; calls by dose curve; also: nearly all actives have a fitted effect of over 30% in size; also: potency is read from the fitted curve at half-maximal effect)
In short: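 p53RE-bla cells were treated with compound for 16 hours at 37 C. Cytotoxicity was then measured as CellTiter-Glo luminescence after 30 min at room temperature.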

[3] = qHTS assay for small molecule disruptors of the mitochondrial membrane potential - cell viability (AID 720634; calls by dose curve;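 also: human HepG2 liver cancer cells; nearly all actives have a fitted effect of over 20% in size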)
In short: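 After overnight attachment at 37 C, HepG2 cells received compound or DMSO vehicle for 1 hr. Viability is then taken from ATP-driven luminescence following a 30 min room-temperature CellTiter-Glo step.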

[4] = qHTS assay to test for compound auto fluorescence at 590 nm (red) in HepG2 cells (AID 720674)
In short: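 Fluorescence at 590 nm emission following 540 nm excitation was recorded from HepG2 wells one hour after compound transfer, with DMSO-only wells as vehicle and Rose Bengal sodium equivalency as the scale.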

[5] = qHTS assay to test for compound auto fluorescence at 460 nm (blue) in HEK293 cells (AID 720678)
In short: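 Intrinsic compound fluorescence is recorded in live HEK293 cultures after overnight incubation at 37C, 5% CO2, using excitation 405 nm and emission 460 nm. Values are referenced to triamterene.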

[6] = qHTS assay to test for compound auto fluorescence at 590 nm (red) in HEK293 cells (AID 720679)
In short: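 Red autofluorescence, HEK293 cells: 2,000 cells/well; attach 4-5 hr 37C; add 23 nL cpd or DMSO; incubate o/n 37C 5% CO2; read Ex540/Em590; Rose Bengal sodium reference.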

[7] = qHTS assay to test for compound auto fluorescence at 535 nm (green) in HEK293 cells (AID 720680)
[8] = qHTS assay to test for compound auto fluorescence at 460 nm (blue) in HEK293 cell free culture (AID 720681)
In short: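 Compounds were added to cell-free DMEM with 10% FBS and fluorescence read directly. The blue channel used 405 nm excitation and 460 nm emission, with triamterene as the reference fluorophore.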

[9] = qHTS assay to test for compound auto fluorescence at 535 nm (green) in HEK293 cell free culture (AID 720682)
In short: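 No cells present: wells hold DMEM supplemented with 10% FBS, into which compound or vehicle is pinned. Green emission is then recorded (485 nm excitation, 535 nm emission) and scaled to fluorescein.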

[10] = qHTS assay to test for compound auto fluorescence at 460 nm (blue) in HepG2 cell free culture (AID 720685)
In short: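 Compound (23 nL) or DMSO pinned into cell-free MEM with 10% FBS; blue fluorescence read at 405/460 nm excitation/emission, expressed as auto-fluorescence equivalency to triamterene.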

[11] = qHTS assay to test for compound auto fluorescence at 535 nm (green) in HepG2 cell free culture (AID 720686)
[12] = qHTS assay to test for compound auto fluorescence at 460 nm (blue) in HepG2 cells (AID 720687)
In short: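 HepG2 cells in MEM with 10% FBS, attached overnight at 37 C, were exposed to compound or DMSO for 1 hr at 37 C, 5% CO2. Blue fluorescence was read at 405/460 nm, with triamterene as reference fluorophore.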

[13] = molecular target: Glucocorticoid receptor (Homo sapiens) (UniProt P04150); test: qHTS assay to identify small molecule agonists of the glucocorticoid receptor (GR) signaling pathway (AID 720691; active = well fitted activation curve with a large enough effect in the signal ratio in the repeat runs, not every such curve was filed as active; the % refers to the signal ratio); settings: GR-bla HeLa, beta-lactamase reporter ratio, 18 h; activation: at 62.4 µM (top of the series) unless noted
In short: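 Agonist mode in a HeLa line carrying a GRE-controlled beta-lactamase reporter. Compounds act for 18 h at 37 C before a 2 h room-temperature FRET substrate step and fluorescence reading.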

[14] = qHTS assay for small molecules that induce genotoxicity in human embryonic kidney cells expressing luciferase-tagged ATAD5 - cell viability (AID 651634; calls by dose curve; also: nearly all actives have a fitted effect of over 25% in size)
In short: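 Cytotoxicity counterscreen in HEK293T cells bearing an ATAD5-luciferase reporter: live-cell protease activity measured by CellTiter-Fluor fluorescence after 15.5 hr compound exposure.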

[15] = qHTS assay to test for compound auto fluorescence at 535 nm (green) in HepG2 cells (AID 720675)
[16] = qHTS assay to test for compound auto fluorescence at 590 nm (red) in HepG2 cell free culture (AID 720684)
In short: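 Compound was pinned into wells holding MEM with 10% FBS and no cells, and red fluorescence was read at Ex/Em 540/590 nm. Signal is expressed as auto fluorescence equivalency relative to Rose Bengal sodium.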

[17] = qHTS assay to test for compound auto fluorescence at 590 nm (red) in HEK293 cell free culture (AID 720683)
In short: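 Cell-free wells of DMEM with 10% FBS received compound, and intrinsic fluorescence was read at excitation/emission 540/590 nm. Values expressed as equivalence to Rose Bengal sodium.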

[18] = qHTS assay for small molecule disruptors of the mitochondrial membrane potential (AID 720635); also: potency is read from the fitted curve at half-maximal effect
In short: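 HepG2 cells exposed to compound 1 hr at 37C, then Mito-MPS dye 30 min. Ratio read of aggregate (540/590 nm) versus monomer (490/535 nm) fluorescence.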

[19] = molecular target: Glucocorticoid receptor (Homo sapiens) (UniProt P04150); test: qHTS assay to identify small molecule antagonists of the glucocorticoid receptor (GR) signaling pathway (AID 720692; active = well fitted inhibition curve with a large enough effect in the signal ratio in the repeat runs, not every such curve was filed as active; the % refers to the signal ratio)
In short: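 Cells plated, rested 4 h at 37 C/5% CO2; compounds in DMSO pin-transferred; dexamethasone added to 5 nM final; 18 h at 37 C; B/G FRET substrate added, 2 h room temperature; fluorescence measured.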
% is scaled to controls: 0 for no effect and ±100 for the full control effect.

Sequence of Glucocorticoid receptor (Homo sapiens) (P04150 whole entry, looked up): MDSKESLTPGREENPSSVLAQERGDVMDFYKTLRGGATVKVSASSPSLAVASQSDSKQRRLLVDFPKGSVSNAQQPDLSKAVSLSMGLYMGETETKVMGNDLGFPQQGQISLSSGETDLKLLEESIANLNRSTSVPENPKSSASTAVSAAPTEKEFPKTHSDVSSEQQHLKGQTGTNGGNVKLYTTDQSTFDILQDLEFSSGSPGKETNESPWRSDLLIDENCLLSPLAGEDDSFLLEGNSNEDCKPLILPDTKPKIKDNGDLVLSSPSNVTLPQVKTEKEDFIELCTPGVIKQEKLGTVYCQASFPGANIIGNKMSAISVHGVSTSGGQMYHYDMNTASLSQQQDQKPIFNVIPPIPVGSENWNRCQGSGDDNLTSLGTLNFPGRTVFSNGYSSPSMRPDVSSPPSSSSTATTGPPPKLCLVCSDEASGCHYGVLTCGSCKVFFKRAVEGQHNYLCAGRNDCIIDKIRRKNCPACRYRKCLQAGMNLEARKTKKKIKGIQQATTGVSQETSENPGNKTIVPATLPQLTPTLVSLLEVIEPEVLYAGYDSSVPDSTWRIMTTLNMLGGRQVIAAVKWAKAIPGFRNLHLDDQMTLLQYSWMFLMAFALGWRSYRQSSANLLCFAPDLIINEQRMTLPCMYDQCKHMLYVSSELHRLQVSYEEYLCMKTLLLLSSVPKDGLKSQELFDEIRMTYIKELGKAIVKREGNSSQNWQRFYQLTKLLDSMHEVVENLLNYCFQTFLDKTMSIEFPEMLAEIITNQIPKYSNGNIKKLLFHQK

Clc1ccc2c(c1)CCc1cccnc1C2=C1CCNCC1
inactive: Potency [1] | Potency [2] | Potency [3] | Potency [4] | outcome [5] | Potency [6] | outcome [7] | outcome [8] | outcome [9] | outcome [10] | Potency [11] | outcome [12] | Potency [13]

O=C(O)c1ccc(S(=O)(=O)O)cc1C(=O)O
inactive: Potency [1] | Potency [2] | Potency [14] | Potency [3] | Potency [4] | Potency [15] | outcome [5] | Potency [6] | outcome [7] | outcome [8] | outcome [9] | Potency [16] | outcome [10] | outcome [12]

S=C([S-])NCCNC(=S)[S-].[Mn+2]
inactive: Potency [1] | Potency [2] | Potency [3] | Potency [4] | Potency [15] | outcome [5] | Potency [6] | outcome [7] | outcome [8] | outcome [9] | Potency [17] | Potency [16] | outcome [10] | outcome [12]

Cc1nn(C)c(Oc2ccccc2)c1/C=N/OCc1ccc(C(=O)OC(C)(C)C)cc1
inactive: Potency [1] | Potency [2] | Potency [4] | Potency [15] | outcome [5] | Potency [6] | outcome [7] | outcome [8] | outcome [9] | Potency [16] | outcome [10] | outcome [12]
active: Potency [18] 17.2 µM

COc1ccnc(CS(=O)c2nc3ccc(OC(F)F)cc3[nH]2)c1OC (configuration not stated)
inactive: Potency [1] | Potency [2] | Potency [14] | Potency [3] | Potency [4] | outcome [5] | Potency [6] | outcome [7] | outcome [8] | outcome [9] | Potency [16] | outcome [10] | Potency [11] | Potency [13]

COc1cc2c(cc1OC)C(C(C(=O)N(CCc1ccc(OC)c(OC)c1OC)CCc1ccc(OC)c(OC)c1OC)c1ccccc1)=NCC2 (configuration not stated)
inactive: Potency [1] | Potency [2] | Potency [3] | Potency [4] | Potency [15] | Potency [6] | outcome [7] | outcome [8] | Potency [17] | Potency [16] | outcome [10] | Potency [11] | outcome [12]

CCCOC(C(=O)OC1CCN(C)CC1)(c1ccccc1)c1ccccc1
inactive: Potency [1] | Potency [2] | Potency [14] | Potency [3] | outcome [5] | Potency [6] | outcome [7] | outcome [8] | outcome [9] | Potency [17] | Potency [16] | outcome [10] | Potency [11] | outcome [12] | Potency [19]

C[N+]1(C)CCC(OC(=O)C(O)(c2ccccc2)C2CCCC2)C1 (configuration not stated)
inactive: Potency [1] | Potency [2] | Potency [3] | Potency [18] | Potency [15] | outcome [5] | Potency [6] | outcome [7] | outcome [8] | outcome [9] | Potency [17] | Potency [16] | outcome [10] | Potency [11] | outcome [12]

CN(C)CCN(Cc1ccc(Cl)cc1)c1ccccn1
inactive: Potency [1] | Potency [2] | Potency [14] | Potency [3] | fluorescence, % of fluorescent control [6] -0.0077% [at 18.6 µM] | fluorescence, % of fluorescein [7] 0.0009% [at 18.6 µM] | fluorescence, % of fluorescent control [8] -0.0429% [at 18.6 µM] | activity change [9] 2e-05% [at 18.6 µM] | fluorescence, % of fluorescent control [17] -0.237% [at 18.6 µM] | fluorescence, % of Rose Bengal [16] 0.0021% [at 18.6 µM] | fluorescence, % of fluorescent control [10] 0.027% [at 18.6 µM] | fluorescence, % of fluorescein control [11] -0.14% [at 18.6 µM] | fluorescence, % of fluorescent control [12] -0.0264% [at 18.6 µM] | Potency [13] | Potency [19]

CCCCCCCCCCCCCCCCCCOS(=O)(=O)O
active: Potency [2] 61.1 µM
inactive: Potency [1] | Potency [14] | Potency [3] | Potency [15] | outcome [5] | Potency [6] | outcome [7] | outcome [8] | outcome [9] | Potency [17] | Potency [16] | outcome [10] | Potency [11] | outcome [12] | Potency [13]

CCOC(=O)C1=C[C@]2(CC)CCCN3CCc4c(n1c1ccccc41)[C@@H]32
inactive: Potency [1] | Potency [2] | Potency [14] | Potency [3] | Potency [4] | Potency [15] | outcome [5] | Potency [6] | outcome [7] | outcome [8] | outcome [9] | Potency [17] | Potency [11] | Potency [13] | Potency [19]
